# According to PubChem BioAssay AID602257 (NMMLSC, 2012):
# Potency and affinity values are given separately. The source made the active and inactive calls. Where a call stands in place of a potency, no number is given. How the calls were made is not given here.
# Assay: yeast V-ATPase proton pumping modulator potency, dose response, S. cerevisiae, pHLuorin, powder set 1 (AID 602257)
# Details: vacuolar pH, pHLuorin fluorescence; series mostly up to 100 µM
row,SMILES,outcome
1,O=C(c1cccs1)N1CCN(c2nc3ccc(F)cc3s2)CC1,inactive
2,O=C(c1ccc([N+](=O)[O-])o1)N1CCN(c2nc3ccc(F)cc3s2)CC1,inactive
3,O=C(c1ccc([N+](=O)[O-])o1)N1CCN(c2nccs2)CC1,inactive
4,O=C(c1ccc(Br)s1)N1CCN(c2nc3ccc(F)cc3s2)CC1,inactive
5,O=C(C1CC1)N1CCN(c2nc3ccc(F)cc3s2)CC1,inactive
6,CS(=O)(=O)c1ccc2nc(N3CCN(C(=O)c4ccc([N+](=O)[O-])o4)CC3)sc2c1,inactive
7,O=C(C1CCCCC1)N1CCN(c2nc3ccc(F)cc3s2)CC1,inactive
8,O=C(c1ccco1)N1CCN(c2nc3ccc(F)cc3s2)CC1,inactive
9,O=C(c1ccc([N+](=O)[O-])o1)N1CCN(c2ccccn2)CC1,inactive
10,Cc1cc(C(=O)N2CCN(c3nc4ccc(F)cc4s3)CC2)nn1C,inactive
11,CS(=O)(=O)c1cccc2sc(N3CCN(C(=O)c4ccc([N+](=O)[O-])o4)CC3)nc12,inactive
12,O=C(c1ccno1)N1CCN(c2nc3ccc(F)cc3s2)CC1,inactive
13,Cc1cc(C(=O)N2CCN(c3nc4ccc(F)cc4s3)CC2)no1,inactive
14,CC(C)(C)C(=O)N1CCN(c2nc3ccc(F)cc3s2)CC1,inactive
15,Cc1cc(C(=O)N2CCN(c3nc4ccc(F)cc4s3)CC2)n(C)n1,inactive
16,O=C(c1nc2ccccc2s1)N1CCN(c2nc3ccc(F)cc3s2)CC1,inactive
17,O=C(c1cnccn1)N1CCN(c2nc3ccc(F)cc3s2)CC1,inactive
18,Cc1cc(C(=O)N2CCN(c3nc4ccc(F)cc4s3)CC2)on1,inactive
19,O=C(c1ccc(Cl)s1)N1CCN(c2nc3ccc(F)cc3s2)CC1,inactive
20,COc1ccc2nc(N3CCN(C(=O)c4ccc([N+](=O)[O-])o4)CC3)sc2c1,inactive
